High-throughput results from PubChem.
Compounds with a hit are over-represented: about 1.1% of the library has one in this group of screens.
NCOA1 inh = inhibits human SRC1 coactivator | Q15788 | HEK293 GAL4-SRC1 luciferase reporter, luminescence | inhibition, % at 3.6 µM | hit rate 0.12% among 360,000;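 active = inhibition above the campaign mean plus 3 SD, with each screening campaign given its own cutoff, cut at about 60% in these data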;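 also: 0% = DMSO treated cells and 100% = gossypol at 36 µM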
NR5A2 inv ag = NR5A2 inverse agonism in reporter assay; O00482; hit rate 0.13% among 360,000; inhibition, % at 3.6 µM; HEK293T StAR-luciferase reporter, LRH-1 transfected, 24 h;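 active = inhibition above the mean inhibition of all tested compounds plus 3 SD, cut at about 73% in these data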;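 also: 0% = DMSO wells and 100% = reporter-only cells lacking LRH-1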
Target sequence (O00482 whole entry, looked up): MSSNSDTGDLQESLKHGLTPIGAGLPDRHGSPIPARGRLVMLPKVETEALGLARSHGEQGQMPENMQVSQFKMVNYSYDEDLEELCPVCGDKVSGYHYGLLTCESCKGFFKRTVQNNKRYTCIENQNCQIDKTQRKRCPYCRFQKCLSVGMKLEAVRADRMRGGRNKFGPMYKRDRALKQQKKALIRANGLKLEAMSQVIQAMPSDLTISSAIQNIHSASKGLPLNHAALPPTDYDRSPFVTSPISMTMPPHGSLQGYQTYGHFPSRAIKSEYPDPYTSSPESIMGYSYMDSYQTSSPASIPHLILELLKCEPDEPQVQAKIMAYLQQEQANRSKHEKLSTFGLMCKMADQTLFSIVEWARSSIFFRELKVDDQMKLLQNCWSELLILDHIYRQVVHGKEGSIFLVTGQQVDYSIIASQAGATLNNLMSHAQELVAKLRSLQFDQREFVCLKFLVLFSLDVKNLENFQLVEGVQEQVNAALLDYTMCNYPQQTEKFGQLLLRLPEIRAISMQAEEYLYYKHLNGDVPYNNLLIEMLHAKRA
NCOA3 inh = inhibits human SRC3 coactivator; inhibition, % at 3.6 µM; hit rate 0.17% among 360,000; HEK293 GAL4-SRC3 luciferase reporter, luminescence;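 active = inhibition above a per-campaign cutoff, the mean of all compounds plus 3 SD, cut at about 60% in these data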;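 also: 0% = DMSO-treated cells and 100% = gossypol-treated cells at 36 µM; higher means less SRC3-driven luciferase light from the GAL4 reporter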
COUP-TFII inh = blocks human COUP-TFII nuclear receptor. P24468. HEK293T NGFI-A luciferase reporter, luminescence. inhibition, % at 8.6 µM. hit rate 0.7% among 370,000. AID 686940;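 active = inhibition above a per-plate cutoff, mean inhibition of test wells between control levels plus 3 SD, cut at about 38% in these data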;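 also: cells cotransfected with COUP-TFII expression vector driving the NGFI-A reporter; 0% = median of COUP-TF2 test wells and 100% = reporter-only cells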
NCOA2 inhibitor = human SRC2 (NCOA2) inhibition. Q15596. HEK293 GAL4-SRC2 luciferase reporter, luminescence. inhibition, % at 9 µM. hit rate 0.17% among 370,000. AID 651957;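 active = inhibition above the mean inhibition of all tested compounds plus 3 SD, set per campaign, cut at about 52% in these data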;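 also: 0% = DMSO treated cells and 100% = cells given Gossypol at 36 µM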
GalR3 antag = blocks the human galanin receptor 3; HEK293 GalR3-CNG cAMP membrane potential fluorescence; galR3 body fused to GalR1 C-terminus; inhibition, % at 3 µM; O60755; hit rate 0.44% among 360,000;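 active = inhibition above the screen-wide average plus 3 SD, cut at about 13% in these data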;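 also: forskolin and galanin both at EC90 stimulate the cells; cAMP rise reported by CNG channel membrane potential dye signal; 0% = forskolin plus galanin with DMSO and 100% = forskolin alone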
GalR3 antag conf = GalR3 (human) antagonism, confirmation; shares compounds with GalR3 antag; HEK293 GalR3 CNG cAMP biosensor, membrane potential fluorescence; galR3 fused to GalR1 carboxy tail; challenged with forskolin and galanin at EC90; inhibition, % at 3 µM; hit rate 59% among 1,600; AID 652245;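 active = inhibition above the primary screen's cutoff, the mean inhibition of all screened compounds plus 3 SD, cut at about 13% in these data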;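 also: 0% = forskolin plus galanin and 100% = forskolin alone with DMSO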
HEK-CNG parental = acts as nonspecific agonist in parental HEK-CNG cells; activation, % at 3 µM; hit rate 10% among 1,600; shares compounds with GalR3 antag; HEK293-CNG parental cells, cAMP membrane potential fluorescence; normalised: DMSO wells 0%, forskolin wells 100%; in the data active = activation above about 1.3%
* hit, by the source's call; / = no result given; ! = not confirmed by another sample.

SMILES	NCOA1 inh	NR5A2 inv ag	NCOA3 inh	COUP-TFII inh	NCOA2 inhibitor	GalR3 antag	GalR3 antag conf	HEK-CNG parental
CCCN1C(=O)CN(C2CCCCCC2)C(=O)C1c1ccc(C)cc1 (stereo not drawn)	-7.6	7.7	-1.9	-8.4	-15.1	-2.5	/	/
COCCNC(=O)c1cnn2c(C(F)F)cc(-c3ccc(C)cc3)nc12	2.9	13.2	16.2	2.9	8.3	-2.2	/	/
COc1ccc(Cn2c(=O)[nH]c3cc(C(=O)N4CCN(Cc5ccccc5)CC4)ccc3c2=O)cc1	16.3	32.9	23.9	34.4	19.6	65.0*	88.3*	-0.5
CC(c1ccc(Cl)cc1)n1c(-c2ccc3ccccc3n2)n[nH]c1=S (stereo not drawn)	2.2	-10.4	12.8	-3.0	5.8	13.1*	6.8	0.8
CC1(C)Cc2cccc(OCC(=O)N3CCN(c4ccccc4F)CC3)c2O1	-3.8	10.5	-0.4	9.5	22.1	4.1	/	/
CCOC(=O)Nc1cccc(NC(=O)c2ccccc2F)c1	-25.4	0.6	-3.6	20.0	-0.6	19.1*	-3.3	-0.2
C[C@]12c3[nH]c4cc(-c5ccco5)ccc4c3CCN1C(=O)[C@@H](CC(=O)NCCc1ccccn1)C[C@@H]2C(=O)N1CCOCC1	-2.0	3.4	-25.3	-4.8	-15.2	-6.3	/	/
O=C(Nc1ccc(F)c(Cl)c1)c1cc(C2CCCN(S(=O)(=O)c3cccc4cccnc34)C2)on1 (stereo not drawn)	0.8	7.1	-20.9	27.8	-30.4	13.0*	6.5	-0.8
COCCn1c(SCCCC(=O)c2ccc(Br)cc2)nnc1-c1ccncc1	29.3	45.8	23.2	33.3	13.7	17.9*	38.4*	0.2
CS(=O)(=O)c1nc(-c2ccc(F)cc2)cc(C(F)(F)F)n1	-39.5	-26.9	-35.7	-57.9	-0.1	25.7*	24.9*	0.8
COc1cccc2c1C(=N)c1c(O)c3c(c(O)c1C2=O)CC(O)(C(C)=O)CC3OC1CC(N)C(O)C(C)O1 (stereo not drawn)	57.0	27.6	32.9	/	/	/	/	/
O=C(CSc1nnc(-c2ccccc2)o1)Oc1ccc(Br)cc1	3.5	-12.8	12.0	-5.2	-17.8	-3.5	/	/
O=S(=O)(c1cccs1)N1CCN(CCOc2ccc(Cl)cc2)CC1	17.1	9.1	20.9	25.6	25.4	0.2	/	/
Cc1ccc(-n2c(SCc3ccc(C#N)cc3)nnc2-c2ccccn2)cc1	-9.4	8.0	10.8	10.3	5.5	13.3*	11.7	0.2
COC(=O)C1CCN(Cc2ccc(OCCCN3CCN(c4ccc([N+](=O)[O-])cc4)CC3)cc2)CC1	-2.3	-1.6	5.2	34.9	-29.3	13.4*	114.4*	3.1*
N#CCSc1n[nH]c2nc3c(c(=O)n12)C1(CCCC1)Cc1ccccc1-3	-15.3	-24.6	1.0	-34.6	6.8	/	-4.5	-0.1
COc1ccc(Cc2c(C(C)(C)C)nc3ccc(Br)cn23)c(C)c1	-3.9	1.1	-4.1	-12.2	3.9	-7.4	/	/
COc1ccccc1Oc1ccc2c(c1)C(=O)N(c1cccc3ncccc13)C2=O	4.9	21.2	1.9	29.4	-15.6	57.9*	45.8*	-0.8
O=C(Nc1nc(-c2cc(F)ccc2F)cs1)C1=NN(c2ccccc2)C(=O)CC1	-8.6	-0.4	-0.3	-0.8	-14.7	-1.5	/	/
CCOC(=O)C[N+]1(C)CCN(C(C)=O)CC1	7.7	-8.5	11.8	-4.2	-16.3	13.4*	-3.3	-0.4
Cc1cc2oc(=O)cc(C)c2c(=O)o1	11.3	9.9	26.4	7.0	2.0	-1.0	/	/
COc1cc(C(=O)NCCc2cc3c(OC)ccc(OC)c3[nH]c2=O)cc(OC)c1OC	8.2	-9.5	-7.0	-12.4	2.1	14.4*	15.5*	0.2
CC(C)C(=O)N1CCC2(CC1)Oc1ccc(Cl)cc1C(=O)C21CC(c2ccccc2)=NO1 (stereo not drawn)	-4.4	-0.7	-8.2	5.4	-7.5	-8.4	/	/
COc1ccccc1C(=O)Nc1nnc([C@H]2C[C@H](O)[C@@H](CO)O2)s1	-16.0	-1.2	-7.0	-14.6	-10.4	24.6*	-1.9	0.3
CCC1=Nc2cc(C(=O)NCC3CCCO3)ccc2Sc2ccc(Cl)cc21 (stereo not drawn)	-16.2	9.4	-2.0	-35.5	-9.1	16.5*	9.0	0.0
SMILES	NCOA1 inh	NR5A2 inv ag	NCOA3 inh	COUP-TFII inh	NCOA2 inhibitor	GalR3 antag	GalR3 antag conf	HEK-CNG parental
C[N+](C)(C)C/C=C1/COCO1	-1.3	1.4	-12.1	-6.0	5.3	19.5*	13.4*	0.3
Cc1oc(-c2ccccc2)cc1C(=O)Nc1cccc(/C=C/C(=O)O)c1	-12.7	-13.7	3.5	-8.5	-21.1	74.7*	111.3*	0.3
CC1CCN(C(=O)c2ccc3c(c2NCCO)C(=O)c2ccccc2C3=O)CC1	0.7	-4.5	7.5	1.9	17.2	-0.7	/	/
CCOC(=O)c1cc[n+](CC(=O)c2ccc(F)cc2)cc1	-31.0	2.6	-3.5	-0.3	-18.9	14.6*	3.0	0.1
CCCCCC(=O)NNC(=S)NC(C)=O	-15.7	-6.8	7.9	-17.3	11.1	12.9*	1.7	0.0
CN1CCN(S(=O)(=O)c2ccc(Oc3ccc(Br)cc3F)nc2)CC1	15.6	15.9	-5.8	13.2	8.8	-0.8	/	/
CCCCN(C)C1=CC2=CC(=C(C#N)C#N)CCC2CC1 (stereo not drawn)	11.0	22.4	13.0	6.6	-2.7	-5.0	/	/
COc1ccc(NC(=O)C2CCN(C(=O)C3CC(=O)N(c4ccc(C)cc4)C3)CC2)c(OC)c1 (stereo not drawn)	12.0	-12.8	7.7	15.3	-2.7	-6.1	/	/
O=C(COc1ccccc1)Nc1nc(-c2ccc(S(=O)(=O)N3CCOCC3)cc2)cs1	8.0	16.5	-5.8	15.1	21.0	-2.9	/	/
Cc1cc(C(=O)Nc2cccc(/C=C/C(=O)O)c2)c(C)o1	-16.8	-4.6	4.5	7.9	18.7	46.2*	88.5*	0.1
COCCSc1nnc(NC(=O)C2CC(=O)N(c3ccc(Cl)cc3)C2)s1 (stereo not drawn)	0.2	13.1	3.8	-7.7	10.6	-1.6	/	/
CCC(CC)NC(=O)Nc1cccc(C)c1C	5.6	1.5	16.8	-6.5	9.9	-4.1	/	/
CCOC(=O)C(=CNc1ccc(S(N)(=O)=O)cc1)C(=O)OCC	-17.2	17.4	-6.5	-37.0	-2.4	12.6*	29.0*	0.6
CC(O)C(NS(=O)(=O)c1ccc(Cl)cc1)C(=O)OCC(=O)Nc1cccnc1Cl (stereo not drawn)	6.6	20.2	14.9	2.2	-2.0	1.7	/	/
COc1cc(/C=N\NC(=O)c2ccc(-c3ccccc3)cc2)cc(Br)c1O	-13.0	9.3	-14.5	-16.6	15.5	14.5*	40.8*	0.1
Cc1ccc(N2C(=O)c3ccccc3NC2C(C)Cc2ccc3c(c2)OCO3)cc1 (stereo not drawn)	-40.4	-59.5	-62.0	-17.4	-8.9	39.3*	48.4*	0.1
CC(C)NCC(O)c1cc(O)cc(O)c1 (stereo not drawn)	-8.4	-4.0	-38.0	2.9	-36.4	78.3*	21.8*	6.4*
CCNC(=O)c1ccc(NC(=O)CC2SC(N3CCCCC3)=NC2=O)cc1 (stereo not drawn)	-28.7	-4.5	-3.8	-7.5	16.9	15.9*	6.0	-0.1
